Among all 50,000 compounds or so, about 800 (1.6%) showed an effect of 50% or more. Only a selection was taken, and strong results are over-represented in it overall.
biological target: Bcl-2-like protein 10 (Homo sapiens) (UniProt Q9HD36); assay: TR3 peptide-Bcl-B binding displacers, biochemical primary FP assay, phenotype converters (AID 1240); conditions: GST-Bcl-B / FITC-TR3 peptide fluorescence polarization; stronger effect = higher value; compound at 3.75 mg/L;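 further: 0% = Bcl-B with tracer peptide and DMSO and 100% = tracer peptide lacking Bcl-B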
Sequence (Q9HD36 whole entry, looked up): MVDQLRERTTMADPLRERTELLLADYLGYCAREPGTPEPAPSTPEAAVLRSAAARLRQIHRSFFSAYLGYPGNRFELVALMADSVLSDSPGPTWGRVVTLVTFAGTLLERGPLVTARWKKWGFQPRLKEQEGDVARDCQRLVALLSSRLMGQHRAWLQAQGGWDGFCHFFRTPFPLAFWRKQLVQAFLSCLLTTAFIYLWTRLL

| SMILES | displacement [%] |
| --- | --- |
| Cc1cc(N2C(=O)NC(=O)/C(=C\C=C\c3ccco3)C2=O)ccc1Br | -3.7 |
| O=C(COc1ccc(Br)cc1)Nc1ccc2nn(-c3ccc(F)cc3)nc2c1 | 50.3 |
| O=C(Cc1ccc(Br)cc1)N1CCN(c2ccccc2)CC1 | 9.8 |
| COc1cccc(C2C(C(=O)Nc3ccccc3)=C(C)N=c3s/c(=C\c4ccncc4)c(=O)n32)c1 (stereo not given) | 9.6 |
| Cc1cccc(/C=C2/SC(=S)N(CN3CCCCC3)C2=O)c1 | 11.3 |
| CCOC(=O)C1=C(O)/C(=C/c2ccc(N(C)C)cc2)SC1=Nc1ccc([N+](=O)[O-])cc1 | 15.5 |
| Cc1c(NC(=O)c2ccc(-c3cccc([N+](=O)[O-])c3)o2)cccc1-c1nc2ccccc2s1 | 3.7 |
| O=C(O)c1ccc(-c2ccc(OC(F)(F)F)cc2)o1 | -7.6 |
| O=C(Nc1ccc(I)cc1Cl)c1cccc(Cl)c1Cl | 11.2 |
| COCCOC(=O)c1ccc(NC(=O)COc2cccc(C)c2C)cc1 | 1.9 |
| COc1ccccc1N1C(=O)NC(=O)/C(=C\c2cc3ccccc3n2C)C1=O | 165 |
| COc1cc(CN=Cc2c(O)n(-c3cc(OC)ccc3OC)c(=O)[nH]c2=O)cc(OC)c1 | 1.6 |
| CCOc1cc(/C=C2\C=C(c3ccc(C)cc3)OC2=O)ccc1OC(C)=O | 111 |
| CCOC(=O)c1c(NC(=O)C(Cl)(Cl)Cl)sc2c1CCC2 | -3.5 |
| CCc1cc(C)cc(OCCOc2ccccc2/C=C2/SC(=S)N(C)C2=O)c1 | 2.3 |
| COC(=O)c1ccc(/C=C2\N=C(c3ccc(C(C)(C)C)cc3)OC2=O)cc1 | 11.1 |
| O=C(Nc1c(C(=O)N2CCC(Cc3ccccc3)CC2)cnn1-c1ccccc1)c1cccc(F)c1 | 3.5 |
| O=S(=O)(NC(c1cccs1)C(Cl)(Cl)Cl)c1ccc(Cl)cc1 (stereo not given) | 7 |
| C=CCN1C(=O)/C(=C\c2ccc(OCc3ccccc3Cl)cc2)SC1=S | 95.7 |
| Cc1ccccc1NC(=O)CN(c1ccc(Oc2ccccc2)cc1)S(C)(=O)=O | 1.7 |
| COc1ccc(C2C(C(=O)c3cccs3)=C(O)C(=O)N2c2nncs2)cc1 (stereo not given) | 143 |
| COc1ccc(OC)c(/C=c2\sc3nc4c(Br)c(C)c(C)cc4n3c2=O)c1 | 19.8 |
| COc1ccc(C(=O)/C=C/c2ccc(-c3ccccc3[N+](=O)[O-])o2)cc1 | 13.8 |
| CCOC(=O)C1=C(N)OC2=C(C(=O)CCC2)C1c1ccc(Cl)cc1Cl (stereo not given) | -2.9 |
| CCc1ccc(OCC(=O)Nc2ccc(-c3nc4cc(C)c(C)cc4o3)c(O)c2)cc1 | 118 |
| COc1cc(/C=c2/sc3nc4ccccc4n3c2=O)cc(Br)c1OCc1ccccc1 | 1.8 |
| O=C1OC(c2ccccc2F)=N/C1=C\c1cccc2ccccc12 | 78.4 |

| SMILES | displacement [%] |
| --- | --- |
| CC(=O)Nc1ccc(S(=O)(=O)Nc2ccccc2Br)cc1 | -2.9 |
| CCOc1ccc(/C=c2\sc3nc4ccccc4n3c2=O)cc1Cl | 19.1 |
| O=C(CSc1nnc(-c2ccco2)n1-c1ccccc1)CSc1nnc(-c2ccco2)n1-c1ccccc1 | 15.9 |
| O=C1/C(=C/c2ccc3c(c2)OCO3)SC(=S)N1c1ccc(F)cc1 | 11.8 |
| COc1ccc(C2=C/C(=C/c3ccc(Cl)cc3)C(=O)O2)cc1 | -4.1 |
| c1ccc(-c2nc(N3CCOCC3)nc3ccccc23)cc1 | -1.9 |
| COc1ccc(OC)c(/C=C2/SC(=S)N(c3ccccc3OC)C2=O)c1 | -0.9 |
| N#C/C(=C\c1ccc(-c2ccc(Br)cc2)o1)c1nc2ccccc2[nH]1 | 2.1 |
| COC(=O)c1cc(N=NC2=C(O)CC(C)(C)CC2=O)cc(C(=O)OC)c1 | -7.3 |
| O=C(CSc1n[nH]c(=O)[nH]c1=O)c1ccc(Cl)cc1 | -6.1 |
| COc1ccc(-c2noc(-c3ccc(C)c([N+](=O)[O-])c3)n2)cc1 | -0.4 |
| COC(=O)c1ccc(C(=O)OC)c(NC(=O)COc2cccc(Cl)c2)c1 | 1.2 |
| O=C(CSc1nc2ccccc2s1)Nc1ccccc1 | 7.4 |
| CN1CCC(O)N1C(=O)c1ccccc1O (stereo not given) | 12.7 |
| COc1c(Cl)ccc(Cl)c1C(=O)Nc1ccc(I)cc1 | -9.5 |
| COc1ccc(NC(=O)CSc2nc3ccc(N4C(=O)c5ccccc5C4=O)cc3s2)cc1 | 1.7 |
| Cc1ccc(C(=O)O)cc1N1C(=O)c2ccc(C(=O)O)cc2C1=O | 6.5 |
| COc1ccc(OC)c(NC(=O)CN(c2ccc(Br)cc2)S(C)(=O)=O)c1 | -12.8 |
| CCOc1ccc(/C=C2\SC(=S)N(c3ccc(OC)cc3)C2=O)cc1OC | 114 |
| CCN1C(=O)/C(=C\c2ccc(C)cc2)C(C(=O)OC)=C1C | 86.2 |
| O=C1NC(=O)N(c2ccccc2)C(=O)/C1=C\c1ccc(OCc2ccccc2F)cc1 | 12.9 |
| Cc1ccc(C=Nc2ccc(F)cc2)o1 | 4.1 |
| CCOc1ccc(-n2c(O)c(C=C3C=CC=N3)c(=O)[nH]c2=O)cc1 | 13.1 |
| COc1cccc(N=Cc2c(O)n(-c3cc(OC)ccc3OC)c(=O)[nH]c2=O)c1 | -2 |
| Cc1ccc(-c2[nH]n3c(=O)cc(-c4ccccc4)nc3c2C)cc1 | 15.2 |
| Cc1cc(Cl)ccc1OCC(=O)Nc1sc(C)c(C)c1C(N)=O | 79.1 |
| Cc1c(Cl)cccc1-c1ccc(/C=C/c2cc(C(F)(F)F)[nH]c(=O)n2)o1 | -60.9 |

| SMILES | displacement [%] |
| --- | --- |
| COc1ccc(-n2c(O)c(C=NCc3ccc(F)cc3)c(=O)[nH]c2=O)cc1 | 12.4 |
| CCCCOc1ccc(C(=O)O/N=C2/CCc3cc(OC)ccc32)cc1 | 2 |
| O=C(NCc1ccccc1)C(O)(c1ccc(F)cc1)c1ccc(F)cc1 | -12.1 |
| COc1cc(C(=O)Nc2nnc(CC(=O)NCc3ccccc3)s2)cc(OC)c1OC | -14 |
| O=C(CC1S/C(=N\N=C\c2cccs2)NC1=O)Nc1ccc(C(=O)O)cc1 (stereo not given) | 121 |
| Cc1ccc(-c2cc(NC(=O)c3ccc(Cl)cc3Cl)n[nH]2)cc1 | 9.9 |
| CCOC(=O)COc1ccc2cc(-c3nc4ccccc4o3)c(=O)oc2c1 | 8.8 |
| CC(=O)Nc1ccc(Nc2nc3ccccc3nc2Nc2ccc(NC(C)=O)cc2)cc1 | -13.4 |
| CCOc1cc(/C=C2/SC(=S)N(C)C2=O)ccc1OS(=O)(=O)c1ccc(C)cc1 | -1.9 |
| COc1ccc(/C=N/NC(=O)c2ccoc2C)c(OC)c1OC | -4.5 |
| CCCC1CCc2nc3ccccc3c(C(=O)O)c2C1 (stereo not given) | -10.4 |
| Fc1ccccc1-c1nc(-c2ccc(Br)cc2)no1 | 4.3 |
| Cc1ccc(-c2nc3ccccc3o2)cc1NC(=O)/C=C/c1cccc([N+](=O)[O-])c1 | 74.2 |
| O=C1/C(=C\c2ccc3c(c2)OCO3)SC(=S)N1CCc1ccccc1 | -2.3 |
| COc1ccc(OC(C)C(=O)Nc2ccc3c(c2)OCCO3)cc1 (stereo not given) | -4.5 |
| Cc1cccc(OCCn2cc(/C=C3/SC(=S)N(C)C3=O)c3ccccc32)c1 | 15.1 |
| O=C(Nc1cc(Br)cc2cccnc12)c1ccc(Cl)cc1 | -7.2 |
| O=C1c2ccccc2-c2onc3ccc(Sc4ccccc4)c1c23 | 17.9 |
| CCOc1ccc(C(=O)Nc2cccc(C(F)(F)F)c2)cc1Cl | -12 |
| CN(C)c1ccc(/C=N/Nc2cc(N3CCOCC3)ncn2)cc1 | -14.2 |
| COc1ccccc1CNC(=O)c1cccc(Cl)c1 | -6.1 |
| O=C(O)CCCCCN1C(=O)C(O)=C(C(=O)/C=C/c2ccccc2)C1c1cccc([N+](=O)[O-])c1 (stereo not given) | 96.1 |
| COc1cc(OC)c([N+](=O)[O-])cc1/C=C1/C(=O)NC(=O)N(c2ccc(Br)cc2)C1=O | 8.8 |
| O=C(Oc1ccc(/C=N/NS(=O)(=O)c2ccc(Cl)cc2)cc1)c1ccco1 | 6.4 |
| O=C(Cc1ccc(Cl)cc1)Nc1ccc2c(c1)OCCO2 | 0.4 |
| Cc1ccc(C(=O)NC(NC(=S)Nc2cccc3ccccc23)C(Cl)(Cl)Cl)cc1 (stereo not given) | 54.9 |
| CCOc1cccc(NC(=O)/C(C#N)=C/c2cn(CC(=O)Nc3ccccc3)c3ccccc23)c1 | 104 |

| SMILES | displacement [%] |
| --- | --- |
| COc1cc(C2NC(=O)c3c(sc4c3CCN(C)C4)N2)cc(OC)c1OC (stereo not given) | 3.2 |
| Cc1ccc(N2C(=O)NC(=O)/C(=C\c3ccc(C)s3)C2=O)cc1 | 13.4 |
| COC(=O)CN1C(=O)/C(=C/c2ccc(OCc3ccccc3Cl)c(OC)c2)SC1=S | 10.3 |
| CCOc1cc(/C=C2\C=C(c3ccc(Br)cc3)OC2=O)ccc1OC(C)=O | 12.6 |
| COc1cc(/C=C2\SC(N)=NC2=O)cc(OC)c1 | -9.9 |
| O=C1/C(=C/c2ccc(-c3ccccc3[N+](=O)[O-])o2)SC(=S)N1c1cccc(C(F)(F)F)c1 | -3 |
| COc1cc(/C=C2/SC(=S)N(Cc3ccccc3)C2=O)cc(Cl)c1OCc1ccccc1 | 12.4 |
| CC1=Nc2ccccc2/C1=C\c1c(O)n(-c2ccccc2)c(=O)[nH]c1=O | -3.1 |
| COc1cc(/C=C(\C#N)c2nc3ccccc3[nH]2)c(Br)cc1O | -96.8 |
| C=CCN1C(=O)/C(=C\c2ccc(-c3ccccc3Cl)o2)SC1=S | 149 |
| N#Cc1c(/N=C/c2cc([N+](=O)[O-])c(N3CCOCC3)cc2N2CCOCC2)sc2c1CCCC2 | 14.5 |
| O=C(CCN1C(=O)/C(=C/c2cccs2)SC1=S)Nc1cccnc1 | 135 |
| COc1ccc(/C=C2/SC(NC(C)=O)=NC2=O)c(OC)c1 | 133 |
| O=C(Nc1ccccc1)Nc1nnc(SCc2ccc(F)cc2)s1 | 13.5 |
| CN(C)/C=C1\C(=O)N/C(=C/c2ccc(Br)cc2)C1=O | 7.9 |
| Cc1ccc(/C=C(/C#N)c2nc3ccc(C)cc3[nH]2)cc1 | 4.5 |
| C=CCOc1ccc(/C=C2/C(=O)NC(=O)N(c3ccc(C)cc3)C2=O)cc1OCC | -2.8 |
| CCCC1=NN2C(=N)/C(=C/c3ccc(-c4ccc(Cl)cc4Cl)o3)C(=O)N=C2S1 | 74.7 |
| CCOc1cc(/C=C2/SC(=S)NC2=O)ccc1OC | 119 |
| O=C(CCCN1C(=O)/C(=C/c2ccccc2)SC1=S)Nc1nccs1 | 11.2 |
| O=C1/C(=C\c2cccc(Br)c2)SC(=S)N1c1cccc(C(F)(F)F)c1 | 18.2 |
| COc1ccc(/C=C2\SC(N)=NC2=O)cc1 | 124 |
| O=C1C(=O)N(c2ccccc2Br)C(=O)N1c1cccc(Cl)c1 | 5.7 |
| CCOc1ccc(/C=C2\SC(=S)N(CCC(=O)Nc3cccnc3)C2=O)cc1 | 77 |

— PubChem BioAssay AID1240 (Sanford-Burnham Center for Chemical Genomics, 2008)
